Data from publication PMC10812921, “Transcriptional Coactivator BOB1 (OBF1, OCA-B) Modulates the Specificity of DNA Recognition by the POU-Domain Factors OCT1 and OCT2 in a Monomeric Configuration”.

Columns and labels:
POU1 (OCT1 POU domain) = POU1 (OCT1 POU domain) (human, UniProt P14859 260-458); assay: EMSA-SELEX-seq; no BOB1; 20 mM Tris-HCl pH 7.6, 140 mM NaCl, 10% glycerol, 0.5 mM EDTA, 0.05% Triton X-100, 0.1 mg/mL BSA, 0.1 mg/mL poly(dI-dC), 5 mM DTT, room temperature, 20 min; high values mean tight binding; conditions: protein: recombinant; dsDNA, one strand shown
Summary of the method: (§1)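 A double-stranded random 35-nt library (300 ng, PCR-amplified) was incubated with 30 ng tagged POU-domain protein, with or without 28 ng coactivator protein, in 20 μL Tris–HCl pH 7.6 binding buffer for 20 min at RT. The proteins had been expressed in E. coli BL21, purified under denaturing conditions and renatured. Complex bands from native 6% PAGE were eluted and PCR-amplified over four rounds, then sequenced on Illumina. For binding preference, the percentage of sequenced 8-mers matching a motif pattern was calculated.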

POU2 (OCT2 POU domain) = molecular target: T1, POU2 (OCT2 POU domain) (human, UniProt P09086 175-386); assay: as above; conditions: protein: recombinant; dsDNA, one strand shown
T1 sequence: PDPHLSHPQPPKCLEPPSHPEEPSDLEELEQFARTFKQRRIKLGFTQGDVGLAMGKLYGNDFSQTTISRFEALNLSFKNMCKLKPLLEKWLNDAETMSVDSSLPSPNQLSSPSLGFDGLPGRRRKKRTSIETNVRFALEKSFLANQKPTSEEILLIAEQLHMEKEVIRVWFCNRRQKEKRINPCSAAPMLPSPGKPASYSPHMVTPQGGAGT
Summary of the method: as §1

[1] = molecular target: POU1 (OCT1 POU domain);BOB1 (OBF1, OCA-B) (human;human, UniProt P14859;Q16633 260-458;1-256, |); assay: EMSA-SELEX-seq; with BOB1 (ternary complex band); 20 mM Tris-HCl pH 7.6, 140 mM NaCl, 10% glycerol, 0.5 mM EDTA, 0.05% Triton X-100, 0.1 mg/mL BSA, 0.1 mg/mL poly(dI-dC), 5 mM DTT, room temperature, 20 min; high values mean tight binding; conditions: protein: recombinant;recombinant; copies: 1;1; dsDNA, one strand shown
Summary of the method: as §1

[2] = molecular target: T2, POU2 (OCT2 POU domain);BOB1 (OBF1, OCA-B) (human;human, UniProt P09086;Q16633 175-386;1-256, |); assay: as above; conditions: protein: recombinant;recombinant; copies: 1;1; dsDNA, one strand shown
T2 sequence 1: T1 sequence
T2 sequence 2: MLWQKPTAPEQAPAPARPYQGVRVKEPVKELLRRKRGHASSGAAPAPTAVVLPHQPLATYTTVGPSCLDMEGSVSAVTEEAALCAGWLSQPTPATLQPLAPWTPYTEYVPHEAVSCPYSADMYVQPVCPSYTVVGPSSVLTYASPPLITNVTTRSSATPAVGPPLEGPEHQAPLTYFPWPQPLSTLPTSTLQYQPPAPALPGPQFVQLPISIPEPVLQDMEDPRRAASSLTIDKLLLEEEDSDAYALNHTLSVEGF
Summary of the method: as §1

Sequence of POU1 (OCT1 POU domain) (P14859 260-458): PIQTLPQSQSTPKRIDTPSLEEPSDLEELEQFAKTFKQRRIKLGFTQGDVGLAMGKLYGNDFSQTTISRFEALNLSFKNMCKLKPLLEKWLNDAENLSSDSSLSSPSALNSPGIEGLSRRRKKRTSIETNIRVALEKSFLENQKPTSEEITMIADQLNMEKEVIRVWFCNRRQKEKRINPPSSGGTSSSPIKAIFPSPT

| Sequence | binding signal (POU1 (OCT1 POU domain)) | binding signal (POU2 (OCT2 POU domain)) | binding signal [1] | binding signal [2] |
| --- | --- | --- | --- | --- |
| AAGACAAC | 0.0168 % of ANNNNAAN 8-mers | 0.019 % of ANNNNAAN 8-mers | 0.0195 % of ANNNNAAN 8-mers | 0.0157 % of ANNNNAAN 8-mers |
| ACGACAAA | 0.0217 % of ANNNNAAN 8-mers | 0.0299 % of ANNNNAAN 8-mers | 0.0222 % of ANNNNAAN 8-mers | 0.0256 % of ANNNNAAN 8-mers |
| AACCTAAC | 0.013 % of ANNNNAAN 8-mers |  |  | 0.0132 % of ANNNNAAN 8-mers |
| ACCTCAAG | 0.0141 % of ANNNNAAN 8-mers | 0.0127 % of ANNNNAAN 8-mers | 0.0156 % of ANNNNAAN 8-mers |  |
| AACCCAAG | 0.0111 % of ANNNNAAN 8-mers | 0.015 % of ANNNNAAN 8-mers | 0.0144 % of ANNNNAAN 8-mers |  |
| ATAGCAAG | 0.032 % of ANNNNAAN 8-mers | 0.0363 % of ANNNNAAN 8-mers | 0.0394 % of ANNNNAAN 8-mers | 0.0454 % of ANNNNAAN 8-mers |
| AGACCAAA | 0.0179 % of ANNNNAAN 8-mers | 0.0213 % of ANNNNAAN 8-mers | 0.0246 % of ANNNNAAN 8-mers | 0.0239 % of ANNNNAAN 8-mers |
| AAGCGAAC | 0.0221 % of ANNNNAAN 8-mers | 0.0178 % of ANNNNAAN 8-mers | 0.0176 % of ANNNNAAN 8-mers | 0.0231 % of ANNNNAAN 8-mers |
| AGTGAAAC | 0.0282 % of ANNNNAAN 8-mers | 0.0178 % of ANNNNAAN 8-mers | 0.0324 % of ANNNNAAN 8-mers | 0.0206 % of ANNNNAAN 8-mers |
| AGCCCAAC |  |  | 0.0105 % of ANNNNAAN 8-mers | 0.0124 % of ANNNNAAN 8-mers |
| ACGCCAAG | 0.0145 % of ANNNNAAN 8-mers | 0.0167 % of ANNNNAAN 8-mers |  | 0.014 % of ANNNNAAN 8-mers |
| ACGGCAAA | 0.0328 % of ANNNNAAN 8-mers | 0.0305 % of ANNNNAAN 8-mers | 0.0445 % of ANNNNAAN 8-mers | 0.0371 % of ANNNNAAN 8-mers |
| AACGCAAC | 0.013 % of ANNNNAAN 8-mers | 0.0201 % of ANNNNAAN 8-mers |  | 0.0182 % of ANNNNAAN 8-mers |
| ATATCAAG | 0.0641 % of ANNNNAAN 8-mers | 0.0552 % of ANNNNAAN 8-mers | 0.0453 % of ANNNNAAN 8-mers | 0.0479 % of ANNNNAAN 8-mers |
| ATTATAAT | 0.94 % of ANNNNAAN 8-mers | 1.04 % of ANNNNAAN 8-mers | 0.163 % of ANNNNAAN 8-mers | 0.207 % of ANNNNAAN 8-mers |
| AGCATAAA | 0.204 % of ANNNNAAN 8-mers | 0.213 % of ANNNNAAN 8-mers | 0.0566 % of ANNNNAAN 8-mers | 0.0867 % of ANNNNAAN 8-mers |
| AGAAGAAG | 0.029 % of ANNNNAAN 8-mers | 0.0547 % of ANNNNAAN 8-mers | 0.0379 % of ANNNNAAN 8-mers | 0.0454 % of ANNNNAAN 8-mers |
| ACGCCAAC |  | 0.0115 % of ANNNNAAN 8-mers | 0.0121 % of ANNNNAAN 8-mers |  |
| ACCACAAG | 0.0114 % of ANNNNAAN 8-mers | 0.0178 % of ANNNNAAN 8-mers | 0.0113 % of ANNNNAAN 8-mers |  |

| Sequence | binding signal (POU1 (OCT1 POU domain)) | binding signal (POU2 (OCT2 POU domain)) | binding signal [1] | binding signal [2] |
| --- | --- | --- | --- | --- |
| AGTCAAAC | 0.0763 % of ANNNNAAN 8-mers | 0.042 % of ANNNNAAN 8-mers | 0.122 % of ANNNNAAN 8-mers | 0.0545 % of ANNNNAAN 8-mers |
| ACACCAAC |  | 0.0127 % of ANNNNAAN 8-mers | 0.0113 % of ANNNNAAN 8-mers | 0.0107 % of ANNNNAAN 8-mers |
| AAGAAAAC | 0.0473 % of ANNNNAAN 8-mers | 0.0345 % of ANNNNAAN 8-mers | 0.0644 % of ANNNNAAN 8-mers | 0.0355 % of ANNNNAAN 8-mers |
| ACCGGAAG |  | 0.0127 % of ANNNNAAN 8-mers |  | 0.0124 % of ANNNNAAN 8-mers |
| ACCCGAAC | 0.0111 % of ANNNNAAN 8-mers | 0.0109 % of ANNNNAAN 8-mers |  | 0.0132 % of ANNNNAAN 8-mers |
| ACCGCAAC | 0.0114 % of ANNNNAAN 8-mers |  |  | 0.0157 % of ANNNNAAN 8-mers |
| ACTGCAAC | 0.0114 % of ANNNNAAN 8-mers | 0.0155 % of ANNNNAAN 8-mers | 0.0199 % of ANNNNAAN 8-mers |  |
| AAGTTAAT | 0.165 % of ANNNNAAN 8-mers | 0.178 % of ANNNNAAN 8-mers | 0.102 % of ANNNNAAN 8-mers | 0.102 % of ANNNNAAN 8-mers |
| AGCTCAAC |  | 0.0132 % of ANNNNAAN 8-mers | 0.0101 % of ANNNNAAN 8-mers | 0.0231 % of ANNNNAAN 8-mers |
| ACCTCAAC |  |  | 0.0129 % of ANNNNAAN 8-mers | 0.0107 % of ANNNNAAN 8-mers |
| ACAGCAAC | 0.0153 % of ANNNNAAN 8-mers | 0.0155 % of ANNNNAAN 8-mers | 0.014 % of ANNNNAAN 8-mers |  |
| AGCACAAC | 0.0114 % of ANNNNAAN 8-mers | 0.0132 % of ANNNNAAN 8-mers |  | 0.0124 % of ANNNNAAN 8-mers |
| ACCCAAAC |  |  | 0.0164 % of ANNNNAAN 8-mers | 0.0107 % of ANNNNAAN 8-mers |
| ACCCCAAG |  | 0.0115 % of ANNNNAAN 8-mers | 0.0105 % of ANNNNAAN 8-mers |  |
| ACTACAAC | 0.0122 % of ANNNNAAN 8-mers | 0.0196 % of ANNNNAAN 8-mers | 0.0164 % of ANNNNAAN 8-mers | 0.0173 % of ANNNNAAN 8-mers |
| ACCGCAAG | 0.0114 % of ANNNNAAN 8-mers | 0.0127 % of ANNNNAAN 8-mers | 0.0176 % of ANNNNAAN 8-mers |  |
| ACCGAAAC | 0.0107 % of ANNNNAAN 8-mers | 0.0132 % of ANNNNAAN 8-mers | 0.0125 % of ANNNNAAN 8-mers |  |
| ACTGGAAC | 0.0168 % of ANNNNAAN 8-mers | 0.0207 % of ANNNNAAN 8-mers | 0.0183 % of ANNNNAAN 8-mers | 0.0206 % of ANNNNAAN 8-mers |
